# From PubChem BioAssay
# Shown are actives, neighbours in structure and some others; about 12% of the full set was active somewhere.
# Sm TGR inh: S. mansoni TGR enzyme inhibition; purified TGR, DTNB reduction, TNB absorbance 405 nm; Potency, µM (series often up to 114 µM), usual class: inhibitors; actives 3% (n = 360,000); further: nearly all actives have a fitted effect of over 60% in size
#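 First, TGR (20 nM dispensed) and NADPH were mixed with compound. Second, a 15 min room-temperature incubation followed. Third, further NADPH and then DTNB were added to start the reaction. Finally, TNB absorbance was monitored kinetically.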
# Pf growth 48h: inhibits P. falciparum growth in the first generation, 48 h. P. falciparum luciferase growth in erythrocytes, 48 h. Potency, µM (titrated, usually from 28.7 µM), usual class: inhibitors. actives 5.9% (n = 310,000). AID 504832
#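 Compounds are pin-transferred into medium, infected erythrocytes (2% hematocrit, 0.1% parasitemia final) are added, and plates sit one parasite generation at 37 C in 5% CO2. Detection reagent is then added and luminescence measured.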
# AmpC detergent: blocks E. coli AmpC beta-lactamase in detergent assay; P00811; AmpC hydrolysis of nitrocefin, absorbance 480 nm, 0.01% Triton; Potency, µM (titrated, usually from 114 µM), usual class: inhibitors; actives 0.041% (n = 370,000); further: nearly all actives have a fitted effect of over 25% in size
# Target sequence (P00811 whole entry, looked up): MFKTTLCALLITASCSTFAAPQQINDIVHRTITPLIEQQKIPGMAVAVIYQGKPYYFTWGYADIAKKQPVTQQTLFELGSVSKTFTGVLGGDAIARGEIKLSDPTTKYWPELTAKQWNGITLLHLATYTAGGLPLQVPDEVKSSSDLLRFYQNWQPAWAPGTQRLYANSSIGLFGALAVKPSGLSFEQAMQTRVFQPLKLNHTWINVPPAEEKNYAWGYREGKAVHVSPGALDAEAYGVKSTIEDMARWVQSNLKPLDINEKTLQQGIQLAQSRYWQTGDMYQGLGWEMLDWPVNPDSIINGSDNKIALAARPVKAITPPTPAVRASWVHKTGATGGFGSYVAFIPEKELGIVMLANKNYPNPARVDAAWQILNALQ
#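 AmpC (5.3 nM in the dispensed reagent) in 20 mM phosphate pH 7.0 with 0.01% (detergent screen) or 0.0001% Triton X-100 was preincubated with compounds for 15 min at room temperature. Nitrocefin was then added from an 800 uM solution, and hydrolysis was followed at 480 nm.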
# Pf growth 96h: P. falciparum growth inhibition at 96 hours. P. falciparum luciferase reporter growth, 96 h. Potency, µM (top dose mostly 28.7 µM), most hits filed as inhibitors. actives 6.9% (n = 320,000). AID 504834
#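 Two-generation exposure (96 h) targets delayed-death phenotype. Reporter parasites carrying integrated firefly luciferase, in red cells at 2% hematocrit and 0.05% parasitemia final, kept at 37 C, 5% CO2; luminescence loss indicates inhibition.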
# AmpC no deterg: blocks E. coli AmpC beta-lactamase in detergent-free assay. AmpC nitrocefin hydrolysis, absorbance 480 nm, 0.0001% Triton. Potency, µM (doses to about 57.1 µM), actives largely listed as inhibitors. actives 0.52% (n = 330,000). AID 485341; further: nearly all actives have a fitted effect of over 20% in size
#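 AmpC (5.3 nM in the dispensed reagent) in 20 mM phosphate pH 7.0 with 0.01% (detergent screen) or 0.0001% Triton X-100 was preincubated with compounds for 15 min at room temperature. Nitrocefin was then added from an 800 uM solution, and hydrolysis was followed at 480 nm.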
# SARS PLP yeast: blocks SARS-CoV papain-like protease in a yeast assay; AID 485353; actives 0.19% (n = 330,000); S. cerevisiae expressing SARS-CoV PLpro, growth rescue; Potency, µM (titrated, usually from 32.9 µM), most hits filed as activators; calls by dose curve; further: nearly all actives have a fitted effect of over 55% in size
# Numbers stand for hits; - = inactive; ? = inconclusive; . = no result given; ! = a repeat was not active; [ ] = dose if it differs, or a comment. Unless noted, the call rests on the fitted dose curve; in most records, active means well fitted curve in the direction sought with a large enough effect; inconclusive means small, poorly fitted or top-dose-only effect, or another doubt; inactive means no such curve, though single readings can be large; an effect the other way counts as inactive or inconclusive.
SMILES,Sm TGR inh,Pf growth 48h,AmpC detergent,Pf growth 96h,AmpC no deterg,SARS PLP yeast
COc1cccc(NC(=O)Cn2c(=O)n(-c3ccccc3)c(=O)c3ccc(C(=O)NCc4ccc5c(c4)OCO5)cc32)c1,-,.,-,.,.,.
CCOc1ccc(/C=N/NC(=S)NC2CC3C=CC2C3)cc1 (configuration not stated),-,?,-,8.3µM,-,-
Cc1cc(C)c2c(CC(=O)Nc3ccc(S(=O)(=O)Nc4ncccn4)cc3)coc2c1,-,.,?,.,.,.
COc1cccc(CNc2ncc(C(=O)Nc3cc(OC)c(OC)c(OC)c3)c(C)n2)c1,-,10µM,-,?,-,-
COc1cc2[nH]c(=S)n(Cc3ccccc3)c(=O)c2cc1OC,-,?,-,-,-,-
Oc1ccccc1/C=N/Nc1ccccc1,-,-,-,-,-,-
COc1cccc(CN2CCC(C(=O)N3CCN(Cc4ccc5c(c4)OCO5)CC3)CC2)c1,-,-,-,-,-,-
Cc1ccccc1NC(=O)Cn1c(=O)n(CCC(=O)N2CCc3ccccc3C2)c(=O)c2ccccc21,-,.,-,.,.,.
CCOC(=O)c1nnn(-c2nonc2N)c1-c1ccc(C)cc1,-,15µM,?,-,-,-
CC(C)C[C@H](NC(=O)[C@@H](O)[C@H](N)Cc1ccccc1)C(=O)O,.,0.76µM,.,0.67µM,.,.
CC(=O)NC(Cc1ccc(N(CCCl)CCCl)cc1)C(=O)NC(CC(C)C)C(=O)O (configuration not stated),28µM,-,-,10µM,-,-
Cc1ccc(S(=O)(=O)Nc2nc3n(n2)C(c2ccc(Cl)cc2)CC(=O)N3)cc1 (configuration not stated),-,-,?,-,-,-
COc1ccc(N2CC(C(=O)Nc3nnc(SCC(=O)N4CCOCC4)s3)CC2=O)cc1 (configuration not stated),-,-,?,6.6µM,-,-
CCCCn1c(=O)[nH]c(=O)c2c1nc(-c1ccc3ccccc3c1)n2CC,-,-,-,?,-,-
CCCCn1c(N)c(N(CCOC)C(=O)c2ccc(-c3cccc(C(F)(F)F)c3)o2)c(=O)[nH]c1=O,-,13.1µM,?,7.38µM,-,-
Cc1ccc(CN(C(=O)c2ccco2)C(C(=O)NC2CCCC2)c2cccnc2)cc1 (configuration not stated),.,?,-,-,-,-
COC(=O)c1c(NC(=O)CC2SC(N)=NC2=O)sc2c1CCC(C)C2 (configuration not stated),?,-,?,3.7µM,-,-
O=C1Nc2ccccc2/C1=C\C(=O)c1ccccc1,?,-,-,-,-,-
CCOC(=O)c1cc2c(=O)n3ccccc3nc2n(CCCOC)c1=NC(=O)c1cc2ccccc2o1,-,.,-,.,.,.
CCCCN(C(=O)/C=C/c1ccco1)c1c(N)n(Cc2ccccc2)c(=O)[nH]c1=O,?,-,-,-,-,-
COc1cc2cc(CN(CCCN3CCOCC3)C(=O)Nc3ccccc3F)c(=O)[nH]c2cc1OC,-,-,-,-,-,-
O=C(c1cccnc1)C1CCCN(Cc2nc(-c3cnccn3)no2)C1 (configuration not stated),-,-,-,-,-,-
CCCn1c(SCc2nc(-c3ccccc3OCC)no2)nnc1-c1ccc(Cl)cc1,-,.,-,.,.,.
CNC(=O)c1c(NC(=O)c2nc3ccccc3s2)sc2c1CCC2,45µM,.,-,-,-,-
Cc1ccc2c(c1)-c1nc(-c3ccc(Cl)cc3)cc(-c3coc4ccccc4c3=O)c1CO2,-,.,-,.,.,.
SMILES,Sm TGR inh,Pf growth 48h,AmpC detergent,Pf growth 96h,AmpC no deterg,SARS PLP yeast
Cc1ccc(S(=O)(=O)c2ncccc2N)cc1,-,-,-,-,-,-
COc1cccc(C2CC(=O)Nc3c2c(=O)[nH]c2ncnn32)c1OC (configuration not stated),-,.,-,.,.,.
O=C1N(Cc2cccnc2)C[C@@H]2C[C@@H](c3ccc4nsnc4c3)N3CCC[C@@]123,-,?,-,?,-,-
COc1ccc(C(=O)NCCN2CCCC2)cc1,-,-,?,-,-,-
C=C(C)C(=O)OC1(C(F)(F)F)Oc2cc(C)ccc2NC1=O (configuration not stated),39.8µM,?,?,-,-,-
CCOC(=O)/C(=C/C=C1\Sc2cc(OCC)c(OCC)cc2N1CC)C(C)=O,-,7.4µM,-,-,-,-
O=C(Nc1ccccc1C(F)(F)F)c1ccc(CN2CCC(Cc3ccccc3)CC2)cc1,-,13.1µM,-,10.4µM,-,-
CCOC(=O)c1scc(-c2ccc(C)cc2)c1S(=O)(=O)N1CCN(c2ccccc2)CC1,-,.,-,.,.,.
Cn1c[n+](C)cc1-c1ccc(/C(N)=N/O)cc1,-,?,-,4.65µM,-,-
Cc1cc(C)c(C#N)c(OCc2ccc(Cl)nc2)n1,89.1µM,-,-,-,-,-
O=C(NCc1ccccc1C(F)(F)F)C12CN(Cc3ccccc3)CC1C(c1ccc([N+](=O)[O-])cc1)=NO2 (configuration not stated),-,3.29µM,-,?,-,-
Clc1ccc2c(c1)CCc1cccnc1C2=C1CCNCC1,45µM!,13µM,?,?,-,-
CCOC(=O)C1(Cc2cccc(F)c2)CCN(Cc2ccon2)CC1,-,-,-,?,-,-
O=C(CC(Nc1ccccc1)c1ccc(F)cc1)c1ccccc1 (configuration not stated),-,-,-,2.6µM,-,-
CC(=O)c1cccc(NC(=O)c2ccc3c(c2)N(Cc2ccc(C)cc2)CCS3)c1,-,.,-,.,.,.
Cc1ccc(S(=O)(=O)CC(c2ccccc2)N2CCCCC2)cc1 (configuration not stated),-,-,-,10µM,-,-
CC(=O)Oc1ccc(OC(C)=O)c(S(=O)(=O)c2ccc(C)c(C)c2)c1,?,-,-,11.7µM,-,-
CCC(C)c1ccccc1NC(=O)c1cc2cccc([N+](=O)[O-])c2[nH]1 (configuration not stated),-,?,-,2.9µM,-,-
O=C(c1ccccc1)C(Nc1ccccn1)c1ccccc1 (configuration not stated),.,-,-,-,-,-
CC(C)C(c1nnnn1C(C)(C)C)N1CCOCC1 (configuration not stated),-,-,-,-,-,-
Cc1cccc(N2C(=O)N(CC(=O)C(C)(C)C)c3ccccc3S2(=O)=O)c1C,-,.,-,.,.,.
